Test results published in PubChem BioAssay (NCI).
The panel holds about 83,000 compounds, 20% with a hit somewhere; the sample as a whole holds those more often.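 Method: cells in 96-well plates; compound added at one concentration; 48 h incubation; percent growth measured; values under 10 scored active.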 Calls of active or inactive are those of the source.

Experiments:
Assay in all cases: NCI-60 one-dose screen, 48 h (100 = growth as untreated, 0 = no growth, -100 = all killed)
Conditions in all cases: 10 µM unless noted
[1] = system: T-47D breast
[2] = system: MDA-MB-435 melanoma
[3] = system: SW-620 colon
[4] = system: MCF7 breast
[5] = system: HCT-116 colon
[6] = system: HCC-2998 colon
[7] = system: KM12 colon
[8] = system: BT-549 breast

SMILES | growth [1] | growth [2] | growth [3] | growth [4] | growth [5] | growth [6] | growth [7] | growth [8]
COc1cc(-c2nn(-c3ccc(NC(=O)c4cc(Cl)cc(Cl)c4)cc3)cc2-c2ccncc2)ccc1Cl | 79.8% (inactive) | 84.1% (inactive) | 77.2% (inactive) | 78% (inactive) | 64.9% (inactive) | 62.2% (inactive) | 38.7% (inactive) | 
O=C(Nc1ccc(-n2cc(-c3ccncc3)c(-c3ccc(Cl)c(O)c3)n2)cc1)Nc1ccc(Cl)c(C(F)(F)F)c1 | 4.31% (active) | -37.7% (active) | 11% (inactive) | -0.973% (active) | -15.8% (active) | 0.686% (active) | 1.21% (active) | 
Clc1ccc(N/N=C(\c2ccccc2)c2ccccn2)nc1 |  | 26.6% (inactive) | 27.2% (inactive) | 3.62% (active) | 2.71% (active) | 35.9% (inactive) | 21.7% (inactive) | 16.7% (inactive)
C/C=C/C/C=C/[C@H](C)C[C@H](O)[C@@H]1C[C@@H]2O[C@H]2/C=C/[C@@H]2OC(C)(C)O[C@H]2/C=C/C[C@H](C)CC(=O)O1 | -4.89% (active) | 77.1% (inactive) | 56.8% (inactive) | 45.1% (inactive) | 18.6% (inactive) | 71.9% (inactive) | 31.7% (inactive) | 
O=C(N/N=C\c1ccc(-c2ccc(Br)cc2)o1)c1cc2oc(-c3cccc(C(F)(F)F)c3)cc2[nH]1 | 101% (inactive) | 98.9% (inactive) | 118% (inactive) | 89.9% (inactive) |  | 85.5% (inactive) | 74% (inactive) | 
CCCCn1c(Cc2ccc(OC)cc2)nc2cc(OC)c(OC)cc2c1=O | 57% (inactive) | 83.7% (inactive) | 92.5% (inactive) | 81.3% (inactive) |  | 98.1% (inactive) | 93.6% (inactive) | 
O=c1[nH]c2cc(O)ccc2n2cc3c(F)cccc3c12 | 39.1% (inactive) | -12.2% (active) | 18.7% (inactive) | -3.3% (active) | 19.9% (inactive) |  | 34.7% (inactive) | 
COc1ccc2cc(C(C)C(=O)Nc3ccc(S(=O)(=O)Nc4cc(C)on4)cc3)ccc2c1 (stereo not drawn) | 84.8% (inactive) | 105% (inactive) |  | 102% (inactive) | 96.5% (inactive) |  | 110% (inactive) | 
CC(=O)Nc1nc(C)c(C(=O)NNC(=O)Nc2ccccc2)s1 | 91.1% (inactive) | 128% (inactive) | 100% (inactive) | 100% (inactive) | 102% (inactive) | 104% (inactive) | 98.6% (inactive) | 
CCN(CC)CCCC(C)Nc1c(C)cnc2cc(Cl)c(C)cc12 (stereo not drawn) |  | 89.9% (inactive) | 85.9% (inactive) | 85.6% (inactive) | 56.9% (inactive) | 74.5% (inactive) | 81.9% (inactive) | 69.2% (inactive)
O=C1OC(c2ccc(-c3ccccc3)cc2)=C/C1=C/c1c2ccccc2cc2ccccc12 | 102% (inactive) | 102% (inactive) | 96.9% (inactive) | 83.9% (inactive) |  | 98.7% (inactive) | 97.3% (inactive) | 
Cc1[nH]n(C(=S)Nc2nc3cc(Cl)c(F)cc3s2)c(=O)c1N=Nc1ccc(F)c(Cl)c1 | 79.6% (inactive) | 124% (inactive) | 102% (inactive) | 80.8% (inactive) |  | 114% (inactive) | 110% (inactive) | 
CCS(=O)(=O)OCCO[C@H]1Cc2cc3ccc(=O)oc3cc2OC1(C)C |  | 107% (inactive) | 97% (inactive) | 95.1% (inactive) | 106% (inactive) | 109% (inactive) | 104% (inactive) | 100% (inactive)
COC(=O)C1CC(=O)N(C(=O)Nc2ccc(Cl)cc2Cl)C1 (stereo not drawn) |  | 107% (inactive) | 105% (inactive) | 87.6% (inactive) | 98.1% (inactive) | 107% (inactive) | 104% (inactive) | 95.9% (inactive)
COC(=O)Nc1nc2ccc(C(=O)c3ccccc3N(C)C3COC3)cc2[nH]1 |  | -42.1% (active) | 14.9% (inactive) | 19% (inactive) | 30.4% (inactive) | 67.2% (inactive) | 17% (inactive) | 60.4% (inactive)
